# Laboratory results reported in PubChem BioAssay AID720519 (National Center for Advancing Translational Sciences (NCATS), 2013).
# Results filed as inconclusive are left out. Entries that show only a call come without a potency. The source made the active and inactive calls. Calls follow the shape of the dose curve; as a rule, active = well fitted activation curve with a large enough effect; inconclusive = small, poorly fitted or top-dose-only effect; inactive = flat fitted curve, though single readings scatter. Square brackets hold non-standard residues; d marks the D form. Peptide text beside a SMILES is read from it. ξ: configuration not given here. ξLac(3-iPr) = CC(C)CC(O)C(=O)O; NMeV = CN[CH](C(=O)O)C(C)C; NMeA = CN[CH](C)C(=O)O; βAla = NCCC(=O)O
# Assay: qHTS for Inhibitors of Cell Surface uPA Generation: Confirmatory Assay for Cherry-picked Compounds
# Details: cell surface uPA activity generation, qHTS confirmation; series mostly up to 115 µM
# Excerpt: The overall objective of this project is to perform a quantitative high throughput screen (qHTS) to identify novel compounds that inhibit the generation of cell surface urokinase activity. The urokinase plasminogen activator (uPA) is one of the two primary endogenous systems that mediate plasminogen activation into plasmin. Members of this system, including uPA and its receptor (uPAR), are overexpressed in several malignant tumors. This system plays a major role in adhesion, migration, invasion and metastasis of cancer cells. Small molecule inhibitors of the uPA system will serve as probes to understand the molecular mechanisms of the uPA cascade and better understanding the micro-environmental circumstances that facilitate the activation of plasminogen by uPA, and finally may provide novel candidate agents for anticancer drug therapy.
# […] […] Upon inhibition of the uPA activation cascade, the subsequent cell surface uPA activity-dependent translocation of LF into the cytoplasm is inhibited. ATP-Lite is used to measure intracellular ATP concentrations (measure cell viability) which remain increased if LF entry into the cytoplasm is inhibited. This validation assay was performed using a small set of cherry picked compounds. Activation of cell viability (increase in luminescence signal) due to inhibition of the cell surface uPA generation is the desired outcome of this assay.
# NIH Chemical Genomics Center [NCGC]
# NIH Molecular Libraries Probe Centers Network [MLPCN]
# Assay Submitter (PI): Thomas Bugge, National Institute of Dental and Craniofacial Research, NIH
# Cultured RAW 264.7 were dispensed into 1536-well clear bottom, white walled tissue culture plates at a density of 4000 cells/well and were incubated overnight (12-16 h) at 37 C in a 5% CO2 incubator. Serially diluted compounds (1:5 dilution) in 23 nl DMSO were added to cells (0.0024 uM to 3.83 uM final concentration). […] Compound and reagent-treated plates were incubated for 24 h at 37 C in a 5% CO2 incubator. Three microliter of PerkinElmer ATPlite was then added to each well and luminescence was detected using the PerkinElmer ViewLux plate reader for a 5 sec exposure.
# Potency is read from the fitted curve at half-maximal effect.
row,SMILES,Potency
1,c1cncc(C2CCCCN2)c1 (stereo unspecified),inactive
2,O=c1[nH]c(=O)n(-c2ccc(Cl)cc2)c(O)c1C=Nc1ccc(S(=O)(=O)Nc2nccs2)cc1,inactive
3,COc1ccccc1N1CCN(Cc2ccc(SC)cc2)CC1,inactive
4,Cc1ncc(CN2CCCC(C(=O)c3cccc(OC(C)C)c3)C2)s1 (stereo unspecified),inactive
5,CCOC(=O)c1ccc(N=Cc2c(O)n(-c3ccc(OC)cc3)c(=S)[nH]c2=O)cc1,inactive
6,O=c1[nH]c(=O)n(CCc2ccccc2)c(O)c1C=NC1CC1,inactive
7,COc1ccc(-c2nn(CCC#N)cc2C(=O)Nc2cccc([N+](=O)[O-])c2)cc1OC,inactive
8,CCCCCn1c(=O)c(C(=O)Nc2ccccn2)c(O)c2ccccc21,inactive
9,Cc1ccccc1O,inactive
10,COCC(=O)N1Cc2ccccc2-n2nncc2C1,inactive
11,COc1ccccc1NC(=O)N1C[C@@H]2C[C@@H](C1)c1cccc(=O)n1C2,inactive
12,Cc1cc(C(=O)NP(=O)(N2CCOCC2)N2CCOCC2)c(C)n1C1CC1,inactive
13,CCC(C)C1NC(=O)C2CCCN2C(=O)C(CC(C)C)OC(=O)CCNC(=O)C(C)N(C)C(=O)C(C(C)C)N(C)C1=O (stereo unspecified) (cyclo([ξLac(3-iPr)]PI[NMeV][NMeA][βAla]); configuration not given here),3.69 µM (active)
14,C[N+](C)(C)CCOC(=O)CBr,inactive
15,FC(F)(F)Oc1ccc(NC2=NCCCS2)cc1,inactive
16,COC(=O)C1=C(c2cccc(OC)c2OC)C[C@@H]2CC[C@H]1N2C(=O)NC1CC1,inactive
17,O=P1(NCCCl)OCCCN1CCCl (stereo unspecified),inactive
18,Cc1ccc(-n2c(O)c(C=NCCN3CCNCC3)c(=O)[nH]c2=S)cc1,inactive
19,CCOc1ccc(CN2CCN(C(=O)Cc3ccccc3)CC2)cc1,inactive
20,COc1ccc(-c2nn(CCC#N)cc2C(=O)Nc2ccccc2)cc1OC,inactive
21,O=C(c1ccc(F)c([N+](=O)[O-])c1)N1CC2CC(C1)c1cccc(=O)n1C2 (stereo unspecified),inactive
